Residue numbers refer to the chain shown, from its start. The full ranking holds about 24,000 sequences; the median of “enrichment r” is about 0.99, and the highest 2% start at about 3.7. For the sample, the highest values were picked, then their nearest neighbours and some sequences at random.
T1: UNK ZnF1-3 (human, UniProt Q9C0B0 31-174)
T1 sequence: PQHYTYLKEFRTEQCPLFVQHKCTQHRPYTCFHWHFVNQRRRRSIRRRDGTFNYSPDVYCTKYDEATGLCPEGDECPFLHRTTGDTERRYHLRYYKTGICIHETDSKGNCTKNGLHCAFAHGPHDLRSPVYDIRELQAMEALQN

B1: chr16:18799448:18799449:-_ENSG00000134419_ENST00000563390|perfect_dup|FALSE|FALSE (ssRNA)
RNA: GGGAGUUCUACAGUCCGACGAUCCCUUCCUGUGAGGUUCACAACAAUCUUCCCAGCUCUGUGAUCAUCAAUGAUCUCAAAUUCACCAAUGUAUCCGUGCUUCAUCAUCACGGUUAAGAACCGAACGAUGACUUUAGAACAUGGCAACAGAGGAUUGAGCAUCA
B2: 99623494_99624154_931_CDS_ENSMUSG00000067567_ENSMUST00000087916|mouse|control|control (ssRNA)
RNA: GGGAGUUCUACAGUCCGACGAUCCUGAAUGGGCACAUUGACACUGUAGUACCGUCCUUUCCCCAGGCCAACAUCAGACAUGUCACCUGUUCCUGGGAAAAAUCCUGGGGAGAACUUGUGCAGGGACACAGUCAUAACCUUCGACAACAGAGGAUUGAGCAUCA
B3: chr2:183789671:183789672:-_ENSG00000061676_ENST00000360982|hu_hu|FALSE|FALSE (ssRNA)
RNA: GGGAGUUCUACAGUCCGACGAUCUGGCAGGUACACUUGAAUUUCAAAAAUUUAAAACAUAUAUAAAAAGUGGUUAGGGACUAACAUUUGUAUCAACAGUUGAUAAAUGUCUAAGAUUGUUUAUUAUACAGCAGGGUACAAUGGCAACAGAGGAUUGAGCAUCA
B4: chr9:14812383:14812384:-_ENSMUSG00000031934_ENSMUST00000164273|mus_mus|mus_mus_mus_hu_True|68_88 (ssRNA)
RNA: GGGAGUUCUACAGUCCGACGAUCAUAGCCCAGGUAGAUACACGCUAACAGUAUAACGAUGAGUGUCACCAGCCGGCAGCUAAUGUACUUGAUGAUUAAAUUAUUAGAAUUUUUCUUUGUCUUCAAGUACUGCUCCACAAUUGGCAACAGAGGAUUGAGCAUCA
B5: 37607701_37614754_715_CDS_ENSG00000102710_ENST00000475892|human|control|control (ssRNA)
RNA: GGGAGUUCUACAGUCCGACGAUCGCUCUCAAGCAAAAGUUUGUCUUCCUGGGUCCAUUUGUGGUUAUCACUUGUUAUUGAAUGUACAUCACAAAUUAAAGUCUGCAUUGUUGGACGUAAGAGAAUGUGCCGACUUUGGUAACCCAACAGAGGAUUGAGCAUCA
B6: chr2:183789671:183789672:-_ENSG00000061676_ENST00000360982|hu_hu|motif|central (ssRNA)
RNA: B3 RNA with U81G, A82G
B7: chr1:172123744:172123745:-_ENSMUSG00000026667_ENSMUST00000150821|mus_hu|motif|central (ssRNA)
RNA: GGGAGUUCUACAGUCCGACGAUCAAACGCAUUGUUCACACUUUUUAGGAAUAUAGGAAAGUGGAAAAUAAAAGUUCUUUGCGGUUCAGCAGGAAAGAGUUUAAAAGACUUGAAUGGAAAUCAGAAAUUUAGGGAUUUGAGAAACAACAGAGGAUUGAGCAUCA

Each binder was assayed against T1, UNK ZnF1-3 (assay: nsRBNS (natural sequence RNA bind-n-seq); RBNS binding buffer (assumed for nsRBNS): 25 mM Tris pH 7.5, 150 mM KCl, 3 mM MgCl2, 0.01% Triton X-100, 500 ug/ml BSA, 20 U/ml SUPERase-In, 4 C; UNK is unkempt and MSI1 is Musashi-1; names of the RNAs are library labels; protein concentration not given here; high values mean tight binding).
For B1, the binding signal was 0.793 enrichment R. B2 was tested, and the binding signal was 0.68 enrichment R. In the case of B3, the binding signal is reported as 4.06 enrichment R. In the case of B4, the binding signal is reported as 1.31 enrichment R. Work on B5 yielded a binding signal of 0.803 enrichment R. B6 gave a binding signal of 6.64 enrichment R. B7 was tested, and the binding signal was 3.57 enrichment R.

— article PMC12136788
